Shown is part of a subset that was picked to be rich in hits.
Giardia FBPA inh: qHTS Assay for Inhibitors of Fructose-1,6-bisphosphate Aldolase from Giardia Lamblia | A8B2U2 | purified Giardia FBPA | Potency, µM (titrated, usually from 59.6 µM), for inactives: at the top dose activity, negative = inhibition, hits mostly inhibitors | 290,000 compounds, 0.71% hits | AID 2451, 2010; further: potency means the concentration at half of the fitted maximal effect; on the % scale 0 is the no-effect control and ±100 the full control effect; nearly all actives have a fitted effect of over 55% in size
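40 nM FBPA preincubated 10 min at RT with compound (up to 57.5 uM final), then substrate plus GAPDH/TPI/NAD/arsenate coupling and diaphorase/resazurin added. Fluorescence read after 20 min at RT, 525/598 nm.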
CHX counter: Cycloheximide Counterscreen for Small Molecule Inhibitors of Shiga Toxin; max response, %; cell reporter, cycloheximide protein synthesis inhibition counterscreen; 300,000 compounds, 12% hits; in the data active means max response mostly above about 13%, no sharp cut-off; inactive means mostly below about 14%; further: read at 38.3 µM for the half of the compounds with a filed dose; 0% is about no effect
TbPYK inhibitor: qHTS of Trypanosoma Brucei Inhibitors; AID 624173, 2012; pyruvate kinase (Trypanosoma brucei), Q57TT1; 410,000 compounds, 0.12% hits; TbPYK enzyme, Kinase-Glo Plus ATP luminescence, 45 min; Potency, µM (titrated, usually from 76.8 µM), inactives show top-dose activity, negative = inhibition, actives largely listed as inhibitors; further: potency means the concentration at half of the fitted maximal effect; on the % scale 0 is the no-effect control and ±100 the full control effect; nearly all actives have a fitted effect of over 50% in size
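Assay buffer: 50 mM TEA pH 7.2, 100 mM KCl, 10 mM MgCl2, 0.05% BSA, 0.01% Tween-20. Pyruvate kinase from T. brucei plus substrate met compound, then ADP (130 uM final). Luminescence was read post 45 min RT.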
RE007 growth inh: qHTS Assay for Inhibitors of the HIV-1 protein Vpr. Potency, µM (series often up to 92.2 µM), inactives show top-dose activity change, negative = less growth, actives largely listed as inhibitors. S. pombe RE007 Vpr strain, BacTiter-Glo ATP luminescence, 24 h. 360,000 compounds, 0.21% hits; active means well fitted falling curve with a large enough effect; inconclusive means small, poorly fitted or top-dose-only effect; inactive means no such curve, though single readings can be large or run the other way; further: potency means the concentration at half of the fitted maximal effect; on the % scale 0 is the no-effect control and ±100 the full control effect; nearly all actives have a fitted effect of over 50% in size
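Fission yeast RE007 carrying one integrated HIV-1 vpr copy, seeded at OD 0.01 in PMG+AL medium with 23 nL pinned compound. Grown 24 h at 30 degrees; viability read by BacTiter-Glo luminescence after 5 min.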
LmPK inhibitor: qHTS Assay for Inhibitors of Leishmania Mexicana Pyruvate Kinase (LmPK); purified LmPK, Kinase-Glo ATP luminescence, 1 h; Potency, µM (series often up to 57.5 µM), inactives show top-dose activity change, negative = inhibition, usual class: inhibitors; 290,000 compounds, 0.37% hits; AID 1721, 2009; further: potency means the concentration at half of the fitted maximal effect; on the % scale 0 is the no-effect control and ±100 the full control effect
Target sequence (Q27686 whole entry, looked up): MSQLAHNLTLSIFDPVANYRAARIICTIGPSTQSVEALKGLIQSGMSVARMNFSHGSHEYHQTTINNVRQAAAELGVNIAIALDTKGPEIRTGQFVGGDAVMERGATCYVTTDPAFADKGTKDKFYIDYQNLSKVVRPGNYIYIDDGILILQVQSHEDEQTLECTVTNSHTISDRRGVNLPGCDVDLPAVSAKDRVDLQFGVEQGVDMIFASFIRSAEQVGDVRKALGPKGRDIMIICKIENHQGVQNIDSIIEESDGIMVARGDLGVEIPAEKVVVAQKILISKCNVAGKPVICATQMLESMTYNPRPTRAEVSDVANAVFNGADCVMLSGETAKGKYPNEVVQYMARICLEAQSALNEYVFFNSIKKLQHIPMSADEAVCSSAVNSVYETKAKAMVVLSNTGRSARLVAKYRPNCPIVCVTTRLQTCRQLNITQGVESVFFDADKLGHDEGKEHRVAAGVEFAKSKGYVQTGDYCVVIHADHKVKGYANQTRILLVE
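In 50 mM imidazole pH 7.2 with 7 mM MgCl2, LmPK (0.1 nM) turned over PEP (0.5 mM) and ADP (0.1 mM) for 1 h at room temperature. Luciferase read-out of ATP.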
Shiga toxin inh: A qHTS for Small Molecule Inhibitors of Shiga Toxin. Vero cells, Shiga toxin protein synthesis inhibition reporter. inhibition, % at 38.7 µM. 290,000 compounds, 9.2% hits. AID 2315, 2010; in the data active means inhibition mostly above about 28%, no sharp cut-off; inactive means mostly below about 43%; further: 0% is about no effect
* hit, by the source's call; ? = inconclusive; . = not tested or not shown; [ ] = remark or other dose. Unless noted, the call rests on the fitted dose curve; in most records, active means well fitted curve in the direction sought with a large enough effect; inconclusive means small, poorly fitted or top-dose-only effect, or another doubt; inactive means no such curve, though single readings can be large; an effect the other way counts as inactive or inconclusive.

SMILES	Giardia FBPA inh	CHX counter	TbPYK inhibitor	RE007 growth inh	LmPK inhibitor	Shiga toxin inh
CC(C)NC(=O)C1CCC(Cn2c(=O)c3sccc3n(CC(=O)Nc3ccccc3)c2=O)CC1 (configuration not stated)	.	.	0.9%	.	.	.
CCN1CCN(c2csc3ccc(Br)cc3c2=O)CC1	.	.	0.3%	.	.	.
COc1ccc(C)cc1NC(=O)C(Sc1nnc(-c2cccs2)o1)c1ccccc1 (configuration not stated)	4.1%	11.0	-0.4%	1.3%	-2.9%	-2.1
COc1ccc(CCNC(=O)CN(c2ccccc2)S(=O)(=O)N(C)C)cc1	.	.	-3.9%	.	.	.
Fc1ccc(OCc2nnc(-c3ccccc3Br)o2)c(Cl)c1	-1.4%	15.1*	0.9%	16.5%	0.3%	108.7*
CCOc1ccc(-c2cn(CCC#N)cn2)cc1	9.2%	14.5*	2.4%	10.3%	-3.4%	18.3
COc1ccc(CC(N)C(=O)N[C@H]2[C@@H](O)[C@H](n3cnc4c(N(C)C)ncnc43)O[C@@H]2CO)cc1 (some centres not stated)	-19.3%	-6.7	.	.	.	-7.1
CCc1ccc2occ(CC(=O)Nc3sc4c(c3C(=O)OC)CCC4)c2c1	.	.	3.0%	.	.	.
c1ccc(Nc2ccccn2)cc1	-0.2%	17.4*	-13.2%	-4.4%	1.2%	3.7
O=C(Nn1c(SCc2cccc([N+](=O)[O-])c2)nc2ccccc2c1=O)c1ccccc1	6.2%	81.2*	-1.9%	-5.9%	1.9%	123.1*
CCC(=O)N/N=C/c1ccc(-c2ccc(Cl)cc2)o1	-0.2%	34.4*	5.2%	12.1%	4.6%	66.8*
COc1cccc(NC(=O)c2oc3ccccc3c2NC(=O)C23CC4CC(CC(C4)C2)C3)c1	.	.	1.8%	.	.	.
COc1ccc(NC(=O)c2cc3ccccc3[nH]2)cc1	-0.6%	40.2*	-5.0%	-3.5%	-4.6%	64.4*
COc1cc(/C=C(\C#N)c2ccccn2)cc(OC)c1O	-6.7%	16.9	-7.9%	-2.9%	1.6%	2.7
COc1ccc(N2CCN(CC(=O)Nc3ccc(C)cc3Br)CC2)cc1	.	.	-5.4%	-17.0%	.	.
COC(=O)c1cc2sc(C)cc2n1Cc1ccc(Br)cc1F	.	.	0.2%	.	.	.
N/C(CS(=O)(=O)c1ccccn1)=N\OC(=O)c1ccc(Cl)cc1	1.8%	26.4*	2.0%	-7.7%	4.0%	35.1
CN1CCN(C(CNC(=O)C(=O)Nc2ccc(Cl)cc2)c2cccnc2)CC1 (configuration not stated)	.	.	5.0%	.	.	.
Nc1nnc(-c2cccnc2)s1	1.8%	1.4	3.7%	4.6%	2.5%	-6.2
COC(=O)c1ccc(N=NNc2ccc(C(=O)OC)cc2)cc1	-5.0%	122.1*	0.0%	-13.5%	0.7%	126.6*
Cc1ccc(C(=O)CSc2nc3ccccc3c(=O)[nH]2)cc1	-2.8%	14.9*	-1.9%	16.1%	11.5%	4.9
CN1CCN(c2ncc3nc(-c4ccccc4)c(=O)n(C)c3n2)CC1	6.0%	.	.	.	.	.
C/C(=N/Nc1ccc(C)cc1)C1(C)N(O)C(C)(C)C(c2ccco2)=[N+]1[O-] (configuration not stated)	-19.2%	16.8*	-7.1%	8.7%	-29.5%	35.8
Cc1cccc(NC(=S)N/C(=N/S(=O)(=O)c2ccccc2)c2ccccc2)c1	-17.9%	43.9*	6.3%	-20.8%	3.2%	17.8*
Cc1ccc(-n2nc(C)c3c(C)cc(=O)n(CC(=O)NCc4ccc(OC(C)C)cc4)c32)cc1	.	.	2.8%	.	.	.
SMILES	Giardia FBPA inh	CHX counter	TbPYK inhibitor	RE007 growth inh	LmPK inhibitor	Shiga toxin inh
COc1cccc(CSc2nc3cc(OC)c(OC)cc3c3nc(CCn4nc(C)cc4C)nn23)c1	.	.	0.9%	.	.	.
COc1ccc(-c2cc(C(=O)Nc3c(C(=O)c4ccc(Cl)cc4)oc4ccccc34)no2)cc1	.	.	1.1%	.	.	.
Cc1cc(C)nc(N/N=C/c2cc3c(cc2[N+](=O)[O-])OCO3)n1	-17.3%	15.2	0.1%	0.5%	-4.3%	0.8
BrC(=C\c1ccccc1)/C=N/N1CCN(c2ccccn2)CC1	-6.4%	40.3*	4.4%	-12.5%	0.4%	38.5*
CC(C)C(=O)Nc1ccccc1C(=O)OCC(=O)c1ccc2c(c1)OCCO2	2.7%	38.0*	11.8%	10.3%	-0.2%	63.9*
N#Cc1ccccc1OCC(=O)Nc1ccc2c(c1)OCCO2	.	.	-4.3%	-40.8%	.	.
Cc1ccc2cccc(OCc3ccc(Br)cc3)c2n1	0.2%	9.8	-4.7%	-22.1%	6.6%	1.3
N#Cc1cc(-c2ccccc2)[nH]c1-c1nccc2ccccc12	-9.1%	5.9	-1.7%	.	1.2%	8.7
Cc1ccc2nc(-c3ccc(NS(=O)(=O)c4ccc(F)cc4)cc3)sc2c1	-4.9%	52.3*	-4.7%	-1.9%	1.0%	158.6*
O=C(c1ccccc1)c1ncc[nH]1	-3.2%	18.7*	1.8%	-4.9%	-8.8%	36.0
Cc1cccc(/C(N)=N/OC(=O)c2ccc(F)cc2)c1	3.4%	73.0*	?	?	4.47µM*	85.9*
c1ccc(-c2nc(-c3cccnc3)cs2)cc1	3.3%	46.1*	1.1%	?	2.9%	51.6*
O=C1N=C(N2CCCCC2)S/C1=C\c1ccccc1F	9.1%	22.2*	-4.1%	0.7%	-3.3%	60.8*
Cc1ccc(C(=O)N/C(=C\c2ccc(Cl)cc2)C(=O)NC2CCCCC2)cc1	.	.	4.9%	.	.	.
COc1ccc(-c2nc(C)c(CCNC(=O)c3ccc(F)c(F)c3)s2)cc1	.	.	2.3%	.	.	.
C(=C\c1ccncc1)/c1ccccc1	1.5%	36.0*	-2.7%	-19.8%	-22.2%	33.6
COc1ccc(OC)c2sc(N(Cc3cccnc3)C(=O)c3ccc(C(C)=O)cc3)nc12	.	.	-12.5%[15.4 µM]	.	.	.
CN(CC(=O)Nc1ccc(Cl)c(S(=O)(=O)N(C)C)c1)Cc1ccccc1	?	39.6*	0.0%	-9.5%	-3.0%	73.5*
COc1ccc(C(=O)COc2cccc(NC(=O)c3ccco3)c2)cc1	-1.5%	11.9*	2.4%	4.9%	-4.0%	9.5
NCc1ccccc1Sc1ccccc1CO	.	.	7.0%	.	.	.
Cn1c(NCc2ccco2)nc2ccccc21	-0.4%	12.3*	-2.7%	-11.6%	-7.2%	15.4
CC(=O)OCc1nc2ccccc2s1	0.8%	29.3*	0.7%	2.3%	1.4%	91.7*
CCOC(=O)C1CCN(C(=O)c2nn(-c3ccc(C)cc3)c(=O)c3c2c2ccccc2n3C)CC1	.	.	-8.5%	.	.	.

Assay outcomes as filed in PubChem.
